Values joined by “and” are separate entries in the source; they are usually repeats but may differ in a detail not shown here. Equal entries are not always repeated.
Tests used:
[1] = molecular target: Mast/stem cell growth factor receptor Kit (Homo sapiens) (UniProt P10721); details: at 1 µM
[2] = tested on: Mast/stem cell growth factor receptor Kit (Homo sapiens), P10721 [D816V]; details: at 0.1 µM
[3] = tested on: Mast/stem cell growth factor receptor Kit (Homo sapiens), P10721 [D816V]; details: at 1 µM
[4] = tested on: Mast/stem cell growth factor receptor Kit (Homo sapiens), P10721 [T670I]; details: at 0.1 µM
Mast/stem cell growth factor receptor Kit (Homo sapiens), P10721 [T670I], sequence (P10721 whole entry T670I): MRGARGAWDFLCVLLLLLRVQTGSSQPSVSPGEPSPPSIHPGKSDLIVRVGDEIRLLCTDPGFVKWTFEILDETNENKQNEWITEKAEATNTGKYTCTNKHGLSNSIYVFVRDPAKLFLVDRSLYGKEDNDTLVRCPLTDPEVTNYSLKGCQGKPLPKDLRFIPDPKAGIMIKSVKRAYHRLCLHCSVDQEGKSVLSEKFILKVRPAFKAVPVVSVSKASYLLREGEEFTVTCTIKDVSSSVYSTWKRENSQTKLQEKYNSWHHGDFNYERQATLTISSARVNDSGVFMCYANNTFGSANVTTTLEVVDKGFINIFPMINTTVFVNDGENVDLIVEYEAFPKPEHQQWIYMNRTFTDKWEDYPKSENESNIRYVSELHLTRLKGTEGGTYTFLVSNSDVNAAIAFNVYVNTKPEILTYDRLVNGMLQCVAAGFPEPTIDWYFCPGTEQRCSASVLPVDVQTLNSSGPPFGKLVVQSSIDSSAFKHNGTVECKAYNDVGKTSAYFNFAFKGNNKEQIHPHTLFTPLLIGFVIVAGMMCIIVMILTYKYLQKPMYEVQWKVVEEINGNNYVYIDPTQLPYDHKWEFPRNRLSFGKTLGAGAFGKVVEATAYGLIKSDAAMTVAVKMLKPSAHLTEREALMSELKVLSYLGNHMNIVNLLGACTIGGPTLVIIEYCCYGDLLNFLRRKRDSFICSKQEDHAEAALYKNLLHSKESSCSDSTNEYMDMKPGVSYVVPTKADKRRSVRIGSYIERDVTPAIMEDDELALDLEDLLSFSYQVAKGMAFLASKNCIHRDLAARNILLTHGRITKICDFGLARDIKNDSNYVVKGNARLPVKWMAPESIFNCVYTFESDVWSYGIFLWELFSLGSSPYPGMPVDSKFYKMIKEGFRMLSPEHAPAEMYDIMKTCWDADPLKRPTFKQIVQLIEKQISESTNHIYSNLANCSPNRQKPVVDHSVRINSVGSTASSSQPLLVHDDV

[5] = tested on: Mast/stem cell growth factor receptor Kit (Homo sapiens), P10721 [T670I]; details: at 1 µM
[6] = tested on: Mast/stem cell growth factor receptor Kit (Homo sapiens), P10721 [V560G]; details: at 0.1 µM
Mast/stem cell growth factor receptor Kit (Homo sapiens), P10721 [V560G], sequence (P10721 whole entry V560G): as the sequence (P10721 whole entry T670I) above, with V560G, I670T counted along it

[7] = tested on: Mast/stem cell growth factor receptor Kit (Homo sapiens), P10721 [V560G]; details: at 1 µM
[8] = molecular target: Tyrosine-protein kinase Lck (Homo sapiens) (UniProt P06239); details: at 0.1 µM
Tyrosine-protein kinase Lck (Homo sapiens), sequence (P06239 2-509 limits assumed): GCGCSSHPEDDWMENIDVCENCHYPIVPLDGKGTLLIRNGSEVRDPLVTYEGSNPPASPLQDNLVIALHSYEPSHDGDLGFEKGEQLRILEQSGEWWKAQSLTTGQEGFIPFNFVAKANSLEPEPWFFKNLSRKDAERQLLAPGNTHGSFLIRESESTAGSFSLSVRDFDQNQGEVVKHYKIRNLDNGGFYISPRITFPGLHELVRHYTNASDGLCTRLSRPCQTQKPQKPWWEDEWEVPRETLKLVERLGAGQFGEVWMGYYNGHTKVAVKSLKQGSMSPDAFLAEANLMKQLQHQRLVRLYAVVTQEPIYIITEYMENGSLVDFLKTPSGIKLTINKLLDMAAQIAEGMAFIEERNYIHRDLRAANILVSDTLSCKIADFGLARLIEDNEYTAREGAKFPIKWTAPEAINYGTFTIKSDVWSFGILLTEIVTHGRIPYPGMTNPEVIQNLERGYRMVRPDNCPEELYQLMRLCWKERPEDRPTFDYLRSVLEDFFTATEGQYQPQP

[9] = molecular target: Tyrosine-protein kinase Lck (Homo sapiens) (UniProt P06239); details: at 1 µM
[10] = molecular target: Leukocyte tyrosine kinase receptor (Homo sapiens) (UniProt P29376); details: at 0.1 µM
Leukocyte tyrosine kinase receptor (Homo sapiens), sequence (P29376 whole entry): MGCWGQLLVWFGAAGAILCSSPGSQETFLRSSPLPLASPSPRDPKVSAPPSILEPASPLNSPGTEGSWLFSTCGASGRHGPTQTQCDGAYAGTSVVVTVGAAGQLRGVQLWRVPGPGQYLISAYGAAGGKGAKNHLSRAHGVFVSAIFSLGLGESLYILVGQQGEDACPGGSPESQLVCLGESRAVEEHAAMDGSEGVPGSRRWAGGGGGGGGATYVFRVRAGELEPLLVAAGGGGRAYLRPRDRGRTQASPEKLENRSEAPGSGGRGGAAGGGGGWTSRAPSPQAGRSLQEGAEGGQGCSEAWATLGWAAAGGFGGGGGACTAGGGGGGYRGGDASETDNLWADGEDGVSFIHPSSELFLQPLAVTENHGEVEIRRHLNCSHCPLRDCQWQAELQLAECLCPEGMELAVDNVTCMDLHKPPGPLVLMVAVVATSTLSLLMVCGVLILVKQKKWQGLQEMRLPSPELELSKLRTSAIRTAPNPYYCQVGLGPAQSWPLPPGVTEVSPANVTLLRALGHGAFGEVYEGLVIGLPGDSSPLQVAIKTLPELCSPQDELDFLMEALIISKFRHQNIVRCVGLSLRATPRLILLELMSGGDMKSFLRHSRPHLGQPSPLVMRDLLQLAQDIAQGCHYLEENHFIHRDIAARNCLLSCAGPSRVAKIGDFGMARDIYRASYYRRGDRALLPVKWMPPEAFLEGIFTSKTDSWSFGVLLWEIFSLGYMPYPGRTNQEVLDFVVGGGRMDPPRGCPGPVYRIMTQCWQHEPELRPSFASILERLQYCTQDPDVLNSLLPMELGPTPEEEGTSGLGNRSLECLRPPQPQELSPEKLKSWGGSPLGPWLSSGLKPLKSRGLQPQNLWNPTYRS

[11] = molecular target: Leukocyte tyrosine kinase receptor (Homo sapiens) (UniProt P29376); details: at 1 µM
[12] = molecular target: Tyrosine-protein kinase Lyn (Homo sapiens) (UniProt P07948); details: at 0.1 µM
Tyrosine-protein kinase Lyn (Homo sapiens), sequence (P07948 2-512 limits assumed): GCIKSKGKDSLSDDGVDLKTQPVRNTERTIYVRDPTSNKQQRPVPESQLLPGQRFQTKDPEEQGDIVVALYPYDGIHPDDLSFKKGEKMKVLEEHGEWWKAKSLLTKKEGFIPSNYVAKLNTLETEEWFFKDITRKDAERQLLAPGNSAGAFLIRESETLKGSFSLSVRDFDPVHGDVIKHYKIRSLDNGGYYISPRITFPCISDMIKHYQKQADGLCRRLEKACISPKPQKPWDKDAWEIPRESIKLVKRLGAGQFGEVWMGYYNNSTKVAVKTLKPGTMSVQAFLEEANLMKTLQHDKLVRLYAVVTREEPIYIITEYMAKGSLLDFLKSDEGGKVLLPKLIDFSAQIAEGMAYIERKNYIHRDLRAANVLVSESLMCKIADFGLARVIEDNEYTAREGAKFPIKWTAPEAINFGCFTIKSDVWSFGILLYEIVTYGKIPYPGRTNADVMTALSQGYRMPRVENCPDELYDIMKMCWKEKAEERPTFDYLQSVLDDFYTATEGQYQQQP

[13] = molecular target: Tyrosine-protein kinase Lyn (Homo sapiens) (UniProt P07948); details: at 1 µM
[14] = molecular target: Tyrosine-protein kinase Lyn (Homo sapiens) (UniProt P07948); details: at 0.1 µM; remark: listed apart in the source
[15] = molecular target: Tyrosine-protein kinase Lyn (Homo sapiens) (UniProt P07948); details: at 1 µM; remark: listed apart in the source
[16] = molecular target: T1, Tyrosine-protein kinase Mer (Homo sapiens) (UniProt Q12866); details: at 0.1 µM
T1 sequence (whole entry): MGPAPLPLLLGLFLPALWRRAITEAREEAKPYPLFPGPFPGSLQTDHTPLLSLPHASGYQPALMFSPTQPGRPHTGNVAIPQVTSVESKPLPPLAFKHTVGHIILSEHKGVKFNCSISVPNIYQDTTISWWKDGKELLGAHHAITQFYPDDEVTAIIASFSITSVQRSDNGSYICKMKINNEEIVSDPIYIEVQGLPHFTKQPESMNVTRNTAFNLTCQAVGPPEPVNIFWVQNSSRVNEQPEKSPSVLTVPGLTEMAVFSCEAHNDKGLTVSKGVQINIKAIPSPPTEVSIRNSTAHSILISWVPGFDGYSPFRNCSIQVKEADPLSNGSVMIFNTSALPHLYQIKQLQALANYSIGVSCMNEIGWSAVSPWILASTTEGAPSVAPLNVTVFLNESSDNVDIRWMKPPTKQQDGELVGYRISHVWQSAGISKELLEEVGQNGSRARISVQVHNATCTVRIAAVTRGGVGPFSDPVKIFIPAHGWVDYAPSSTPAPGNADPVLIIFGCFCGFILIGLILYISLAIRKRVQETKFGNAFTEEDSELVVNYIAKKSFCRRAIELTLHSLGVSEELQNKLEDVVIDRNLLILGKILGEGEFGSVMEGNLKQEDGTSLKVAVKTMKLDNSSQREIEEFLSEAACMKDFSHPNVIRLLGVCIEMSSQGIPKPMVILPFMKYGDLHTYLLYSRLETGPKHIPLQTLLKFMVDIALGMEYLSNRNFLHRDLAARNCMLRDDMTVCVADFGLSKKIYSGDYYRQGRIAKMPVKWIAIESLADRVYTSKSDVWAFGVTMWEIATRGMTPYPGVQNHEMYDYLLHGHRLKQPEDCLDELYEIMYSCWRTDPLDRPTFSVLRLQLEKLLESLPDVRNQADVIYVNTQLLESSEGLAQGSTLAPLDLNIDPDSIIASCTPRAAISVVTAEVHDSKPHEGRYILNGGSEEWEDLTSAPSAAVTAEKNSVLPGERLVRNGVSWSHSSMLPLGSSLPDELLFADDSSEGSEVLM

[17] = molecular target: T1, Tyrosine-protein kinase Mer (Homo sapiens); details: at 1 µM
[18] = molecular target: Hepatocyte growth factor receptor (Homo sapiens) (UniProt P08581); details: at 0.1 µM
Hepatocyte growth factor receptor (Homo sapiens), sequence (P08581 whole entry): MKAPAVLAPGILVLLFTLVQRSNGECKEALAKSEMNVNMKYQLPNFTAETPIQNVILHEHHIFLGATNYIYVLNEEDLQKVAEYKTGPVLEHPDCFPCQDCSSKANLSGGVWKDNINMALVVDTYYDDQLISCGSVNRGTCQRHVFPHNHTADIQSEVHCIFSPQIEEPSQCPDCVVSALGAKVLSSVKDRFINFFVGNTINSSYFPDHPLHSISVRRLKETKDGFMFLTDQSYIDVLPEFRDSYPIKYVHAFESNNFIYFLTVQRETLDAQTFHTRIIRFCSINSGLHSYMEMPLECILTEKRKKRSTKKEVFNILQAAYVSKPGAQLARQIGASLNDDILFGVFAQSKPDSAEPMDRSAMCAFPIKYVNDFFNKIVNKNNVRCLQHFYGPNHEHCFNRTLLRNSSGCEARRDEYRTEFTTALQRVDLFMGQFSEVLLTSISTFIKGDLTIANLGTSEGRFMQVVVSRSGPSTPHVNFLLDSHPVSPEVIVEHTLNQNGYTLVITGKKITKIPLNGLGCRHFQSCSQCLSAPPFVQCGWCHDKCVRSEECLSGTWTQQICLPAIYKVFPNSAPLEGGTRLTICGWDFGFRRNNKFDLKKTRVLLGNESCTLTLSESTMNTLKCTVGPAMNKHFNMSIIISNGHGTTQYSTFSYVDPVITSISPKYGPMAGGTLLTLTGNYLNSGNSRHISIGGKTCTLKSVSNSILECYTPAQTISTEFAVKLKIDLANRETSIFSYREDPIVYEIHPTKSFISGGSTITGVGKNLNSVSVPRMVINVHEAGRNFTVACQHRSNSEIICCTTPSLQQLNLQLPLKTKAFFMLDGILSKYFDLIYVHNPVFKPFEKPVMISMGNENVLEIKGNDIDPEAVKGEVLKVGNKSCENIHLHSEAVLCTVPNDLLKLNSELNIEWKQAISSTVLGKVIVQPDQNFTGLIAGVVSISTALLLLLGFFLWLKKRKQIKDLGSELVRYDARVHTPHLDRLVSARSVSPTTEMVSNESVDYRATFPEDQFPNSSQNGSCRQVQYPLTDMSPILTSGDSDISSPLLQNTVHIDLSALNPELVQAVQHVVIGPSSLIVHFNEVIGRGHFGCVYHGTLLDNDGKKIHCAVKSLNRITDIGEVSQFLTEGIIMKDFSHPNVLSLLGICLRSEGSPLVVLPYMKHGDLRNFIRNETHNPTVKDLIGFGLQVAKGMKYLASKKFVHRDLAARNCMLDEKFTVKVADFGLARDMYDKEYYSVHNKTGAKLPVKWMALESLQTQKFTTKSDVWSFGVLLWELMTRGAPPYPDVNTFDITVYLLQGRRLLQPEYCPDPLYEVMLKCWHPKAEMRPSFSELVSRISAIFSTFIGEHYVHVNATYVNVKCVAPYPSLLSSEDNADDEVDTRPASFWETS

[19] = molecular target: Hepatocyte growth factor receptor (Homo sapiens) (UniProt P08581); details: at 1 µM
[20] = molecular target: T2, Muscle, skeletal receptor tyrosine-protein kinase (Homo sapiens) (UniProt O15146); details: at 0.1 µM;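 note: values are mean inhibition of MuSK from the GSK PKIS kinase screening panel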
T2 sequence (whole entry): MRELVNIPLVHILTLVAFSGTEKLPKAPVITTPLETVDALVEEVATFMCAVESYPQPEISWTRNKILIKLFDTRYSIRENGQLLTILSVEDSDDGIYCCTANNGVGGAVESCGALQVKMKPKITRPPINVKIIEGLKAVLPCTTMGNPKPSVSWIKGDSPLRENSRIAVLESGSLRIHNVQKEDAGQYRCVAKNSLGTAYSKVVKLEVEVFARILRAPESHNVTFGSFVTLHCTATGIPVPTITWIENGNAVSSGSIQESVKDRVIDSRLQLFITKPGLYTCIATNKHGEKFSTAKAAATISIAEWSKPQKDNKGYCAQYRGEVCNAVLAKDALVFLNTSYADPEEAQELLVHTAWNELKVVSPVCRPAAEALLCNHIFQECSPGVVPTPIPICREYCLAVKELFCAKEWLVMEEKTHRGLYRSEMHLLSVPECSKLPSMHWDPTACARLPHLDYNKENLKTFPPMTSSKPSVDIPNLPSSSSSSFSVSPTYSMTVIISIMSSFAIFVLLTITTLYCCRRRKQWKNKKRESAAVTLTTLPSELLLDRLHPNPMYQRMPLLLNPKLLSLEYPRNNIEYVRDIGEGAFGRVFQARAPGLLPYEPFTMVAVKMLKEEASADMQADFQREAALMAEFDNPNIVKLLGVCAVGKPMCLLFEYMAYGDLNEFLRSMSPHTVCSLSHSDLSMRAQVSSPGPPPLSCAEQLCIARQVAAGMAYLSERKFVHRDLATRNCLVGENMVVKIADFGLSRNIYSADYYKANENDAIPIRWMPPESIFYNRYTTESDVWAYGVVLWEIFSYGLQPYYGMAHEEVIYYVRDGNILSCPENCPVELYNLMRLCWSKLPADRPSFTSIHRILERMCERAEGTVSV

Mast/stem cell growth factor receptor Kit (Homo sapiens), P10721 [D816V], sequence (P10721 whole entry D816V): as the sequence (P10721 whole entry T670I) above, with I670T, D816V counted along it
Mast/stem cell growth factor receptor Kit (Homo sapiens), sequence (P10721 whole entry): as the sequence (P10721 whole entry T670I) above, with I670T counted along it

| Structure (SMILES) | inhibition [1] | inhibition [2] | inhibition [3] | inhibition [4] | inhibition [5] | inhibition [6] | inhibition [7] | inhibition [8] | inhibition [9] | inhibition [10] | inhibition [11] | inhibition [12] | inhibition [13] | inhibition [14] | inhibition [15] | inhibition [16] | inhibition [17] | inhibition [18] | inhibition [19] | inhibition [20] |
| --- | --- | --- | --- | --- | --- | --- | --- | --- | --- | --- | --- | --- | --- | --- | --- | --- | --- | --- | --- | --- |
| CN(C)CCNC(=O)Nc1ccc(N(C)c2ccnc(Nc3ccc(CS(C)(=O)=O)cc3)n2)cc1 | 57.6% | 3.66% | 3.76% | 4.26% | 6.89% | 11.7% | 54.1% | 3.05% | 8.53% | 3.62% | 10.1% | 5.57% | 9.57% | 2.36% | 7.59% | 0.57% | 4.35% | 5.93% | 25.4% | 3.67% |
| CCS(=O)(=O)c1ccc(OC)c(Nc2ncc(-c3cccc(F)c3)o2)c1 | 97% | 4.96% | 9.62% | 19.7% | 81.3% | 0.05% | 34.1% | 20.4% | 64.1% | 7.85% | 6.89% | 32.5% | 78.7% | 26.3% | 75.4% | 2.9% | 9.7% | 6.73% | 5.27% | 3.58% |
| Cc1cc(O)cc(C)c1/C=C/c1cncc(C(=O)OC(C)(C)C)c1 | 85.7% | 1.84% | -1.16% | 4.32% | 2.87% | 2.94% | 18.4% | 4.23% | 26.8% | 2.71% | 2.98% | 13.7% | 57.2% | 13.6% | 53.4% | 1.26% | 2.87% | 4.92% | 5.5% | 3.21% |
| OCCCNc1nccc(-c2c(-c3ccc(F)cc3)nn3cc(C(F)(F)F)ccc23)n1 | 8.99% | 1.58% | 0.33% | -0.18% | 0.98% | -1.46% | -0.39% | 1.91% | 5.83% | 3.02% | -0.25% | 3.88% | 7.02% | 3% | 4.51% | 0.89% | 5.36% | 1.57% | 5.11% | 2.96% |
| Cc1c2ccc(N(C)c3ccnc(Nc4cccc(S(N)(=O)=O)c4)n3)cc2nn1C | 98% | 2.85% | 5.89% | 22% | 81.1% | 69.9% | 80.3% | 20.3% | 66.6% | 4.98% | 24.1% | 41.3% | 83.6% | 36.3% | 80.7% | 17.7% | 61.9% | 10.6% | 28.1% | 2.38% |
| CNC(=O)c1ncccc1Nc1nc(Nc2cc3c(cc2OC)CCCN3C(=O)CN(C)C)nc2[nH]ccc12 | 3.44% | 1.27% | 4.76% | 3.12% | 1.68% | -0.63% | 0.67% | 2.48% | 4.71% | 86.9% | 94.4% | 3.52% | 4.53% | 2.33% | 3.27% | 0.94% | 4.5% | 6.6% | 10.1% | 5.51% |
| O=C(O[C@H]1CN[C@H](C#Cc2cc3ncnc(Nc4ccc(OCc5cccc(F)c5)c(Cl)c4)c3s2)C1)N1CCOCC1 | 6.15% | 7.97% | 7.17% | 4.04% | 5.91% | -2.49% | -1.75% | 1.76% | 1.88% | 4.09% | 5.96% | 5.44% | 6.48% | 2.24% | 4.85% | 2.6% | 5.1% | 4.9% | 7.49% | 1.77% |
| CCN1CCC(C(=O)Nc2n[nH]c3nnc(-c4cccc(F)c4F)cc23)CC1 | 2.87% | -0.19% | -1.53% | 3.1% | -0.26% | 0.02% | 3.46% | -0.07% | 2.23% | -0.09% | -0.29% | 0.08% | -1.05% | 1.1% | 0.66% | 0.64% | 2.84% | 4.13% | 2.58% | 1.86% |
| CN1CCC(C(=O)Nc2n[nH]c3nc(-c4ccc(O)cc4)c(Br)cc23)CC1 | 12.5% and 9.42% | 4.08% and -0.48% | 5.39% and 3.49% | 2.44% and 0.42% | 4.98% and 0.1% | -0.43% and 0.93% | 0.37% and -0.64% | -0.45% and 3.18% | 7.96% and 12.4% | 11.7% and 9.83% | 50.1% and 45.5% | 4.2% and 2.89% | 8.89% and 2.99% | 2.55% and 3.95% | 6.26% and 2.78% | 1.28% and 4.74% | 4.17% and 6.1% | 3.13% and 11.9% | 14.2% and 6.92% | 2.28% and 1.53% |
| CN1CCC(n2cnc(-c3ccc(F)cc3)c2-c2ccnc(NCCO)n2)CC1 | 10.7% | 1.99% | 7.69% | 3.05% | 6.22% | -1.29% | -0.38% | 2% | 1.46% | 4.62% | 5.36% | 5.64% | 7.19% | 3.08% | 5.79% | 2.22% | 7.18% | 0.32% | 10.6% | 3.32% |
| CCOc1ccc2c(-c3ccnc(Nc4cc(OC)cc(C(F)(F)F)c4)n3)cnn2n1 | 56.5% | -2.22% | 2.86% | 1.55% | 14.5% | 2.02% | 5.97% | 1.12% | 4.52% | 0.61% | 1.37% | 2.55% | 5.91% | 0.62% | 4.08% | 1.11% | 4.18% | 4.49% | 5.18% | 0.02% |
| CS(=O)(=O)CCNCc1ccc(-c2ccc3ncnc(Nc4ccc(OCc5cccc(C(F)(F)F)c5)cc4)c3c2)o1 | 11.4% | 2.25% | 0.02% | 5.03% | 5.44% | -4.38% | -2.24% | 3.86% | 7.98% | 5.96% | 4.64% | 4.67% | 5.36% | -0.37% | 2.74% | 1.26% | 7.4% | 2.15% | 4.91% | 2.66% |
| Nc1nonc1-c1nc2cnccc2n1C1CC1 | 14.9% and 15.5% | 3.53% and 1.67% | 3.46% and 2.18% | 1.4% and 2.21% | 6.91% and 8.64% | -1.94% and 0.52% | -1.23% and -2.01% | 3.06% and -3.03% | 3.02% and -1.62% | 2.93% and 1.07% | 2.71% and 2.44% | 3.73% and 1.56% | 4.88% and 4.63% | 2.39% and 0.71% | 4.2% and 2.36% | 3.41% and 1.34% | 6.46% and 2.52% | 6.7% and 2.47% | 7.09% and 3.3% | 4.75% and 1.45% |
